Inconclusive results are not listed. Activity calls are given as the source filed them. Calls follow the shape of the dose curve; as a rule, active = well fitted inhibition curve with a large enough effect; inconclusive = small, poorly fitted or top-dose-only effect; inactive = no such curve, though single readings can be large or run the other way.
Experiment: Confirmation assay for measurement of the activity of small molecule inhibitors on Zika virus induced Caspase-3 activity in human iPSC derived neural progenitor cells (hNPCs)
Details: hNPC ZIKV-induced caspase-3/7, Caspase-Glo luminescence, 6 h; series mostly up to 46.1 µM; activity, negative = inhibition: at the top concentration
Excerpt: National Center for Advancing Translational Sciences [NCATS] Johns Hopkins University School of Medicine Florida State University Assay Overview: Increase in the Caspase-3 activity indicates an activation of apoptosis cell death pathway caused by Zika virus infection in certain types of neuronal cells including human neural progenitor cells (hNPCs), astrocytes, and astrocytoma cell line (SNB-19). This cell-based caspase-3 activity assay measures the increased caspase-3 activity in the human iPSC derived neural progenitor cells (hNPCs) after a 6-hour Zika virus infection with a luminescence readout. A decrease in the luminescence signal in this assay by small molecule treatment indicates an inhibitory effect of that small molecule on the Zika virus induced caspase-3 activity that may correlate with its effect on reduction of Zika virus caused cell death.
Assay Protocol Summary: The medium for hNPCs consists of DMEM/F12, N2 supplement (ThermoFisher, Cat.# 17502048), NEAA (ThermoFisher, Cat. # 11140050), 2 ug/ml heparin, 2 uM cyclopamine, and B27 (ThermoFisher, Cat. # 17504044). A Caspase-Glo 3/7 assay kit (catalog number G8092; Promega, Madison, WI) was used to detect caspase-3 activity induced by Zika virus infection in human cells. The reagent mixture was reconstituted as described in the protocol from the manufacturer. Polystyrene tissue culture treated and PDL coated white plates were obtained from Greiner Bio-One (Monroe, NC). Cells were seeded in 384- or 1536-well assay plates and cultured at 37 C with 5% CO2 for 16 to 20 hours. The typical cell seeding density in the 1536-well plate assay is 350 cells/well in 3 ul medium for hNPCs in tissue culture treated plates. Compounds were added to cells and incubated for one hour before addition of ZIKV solution to cells (2 FFU/cell). After incubation at 37 C with 5% CO2 for 6 hours, the reagent mixture of Caspase-Glo 3/7 assay kit was added to each well, followed by incubation at room temperature for 30 minutes. The luminescence intensity of the assay plates was measured using a ViewLux plate reader (PerkinElmer). Data were normalized by using the cell-containing wells without ZIKV as a negative control (0% induction of caspase 3/7 activity) and wells containing ZIKV infected cells (Caspase-3 activity induced) as a positive control (100% induction of caspase 3 activity). The percentage inhibitions of the increased Caspase-3 activity by small molecule inhibitors were then calculated.

Row | SMILES | activity, negative = inhibition | Potency
1 | CC(C)[C@H]1C(=O)N[C@H](CO)Cc2c[nH]c3cccc(c23)N1C | -5.61% (inactive) | –
2 | COP(=S)(OC)SCN1C(=O)c2ccccc2C1=O | -12.9% (inactive) | –
3 | O=S(=O)(CC1CS1)c1ccc(Oc2ccccc2)cc1 (centres undefined) | 38.7% (inactive) | –
4 | COC1(CS(=O)c2ccccc2)CCN(CCc2c[nH]c3ccc(F)cc23)CC1 (centres undefined) | 6.59% (inactive) | –
5 | O=C1C=CC[C@@H]2[C@H]3CCCN4CCC[C@@H](CN12)[C@@H]34 | 25.5% (inactive) | –
6 | CC(C)[N+](C)(CCC(C(N)=O)(c1ccccc1)c1ccccc1)C(C)C | 5.49% (inactive) | –
7 | CC[n+]1c(-c2ccccc2)c2cc(N)ccc2c2ccc(N)cc21 | 3.42% (inactive) | –
8 | COc1cccc2c1C(=O)c1c(O)c3c(c(O)c1C2=O)C[C@@](O)(C(=O)CO)CC3OC1CC(N2CCOC(OC)C2)C(O)C(C)O1 (some centres undefined) | 37.9% (inactive) | –
9 | O=c1c2ccccc2[se]n1-c1ccccc1 | – | 7.74 µM (active)
10 | CC(C)N[C@@H]1CCn2c(=O)[nH]c3cccc(c32)[C@@H]1O | -9.33% (inactive) | –
11 | O=C(Nc1ccc(Br)cc1)c1cc(Br)cc(Br)c1O | – | 13.8 µM (active)
12 | CC(O)CN1CCN(CC(=O)[O-])CCN(CC(=O)[O-])CCN(CC(=O)[O-])CC1.[Gd+3] (centres undefined) | 6.07% (inactive) | –
13 | O=C1CCC[C@@H]2[C@H]3CCCN4CCC[C@@H](CN12)[C@@H]34 | 34.5% (inactive) | –
14 | Oc1ccc([C@H]2CNCc3c2ccc(O)c3O)cc1O | -7.08% (inactive) | –

— PubChem BioAssay AID1224855 (National Center for Advancing Translational Sciences (NCATS), 2016)
